Several values for one entry are separate records, joined by “and”; a condition that tells them apart may be missing. Equal values may be shown once. Records with an inconclusive call do not appear. Activity calls are given as the source filed them. Calls come from the whole dose curve; as a rule, active = well fitted curve in the direction sought with a large enough effect; inconclusive = small, poorly fitted or top-dose-only effect, or another doubt; inactive = no such curve, though single readings can be large; an effect the other way counts as inactive or inconclusive.
What was measured:
[1] = biological target: Catechol O-methyltransferase (Homo sapiens) (UniProt P21964); test: Confirmatory Screen for Target Class Profiling of Small Molecule Inhibitors of Methyltransferases (AID 1745852); conditions: MTase-Glo luminescence, SAH detection, recombinant enzyme; measured here: COMT max response; stronger effect = lower value; for activity change, negative = inhibition: % is set by controls: 0 for no effect and ±100 for the full control effect
Catechol O-methyltransferase (Homo sapiens), sequence (P21964 whole entry, looked up): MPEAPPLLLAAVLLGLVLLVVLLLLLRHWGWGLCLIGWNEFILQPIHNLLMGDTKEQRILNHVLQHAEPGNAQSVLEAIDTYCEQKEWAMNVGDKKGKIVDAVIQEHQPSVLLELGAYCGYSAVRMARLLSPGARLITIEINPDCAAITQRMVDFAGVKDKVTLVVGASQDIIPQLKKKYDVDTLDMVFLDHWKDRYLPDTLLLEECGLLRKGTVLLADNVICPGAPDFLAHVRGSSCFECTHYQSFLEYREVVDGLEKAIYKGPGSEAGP

[2] = biological target: Guanidinoacetate N-methyltransferase (Homo sapiens) (UniProt Q14353); test: as above; conditions: activity change, negative = inhibition: at 57.3 µM (top of the series) unless noted
[3] = biological target: Nicotinamide N-methyltransferase (Homo sapiens) (UniProt P40261); test: as above; conditions: MTase-Glo luminescence, SAH detection, recombinant enzyme; measured here: NNMT max response; stronger effect = lower value
Nicotinamide N-methyltransferase (Homo sapiens), sequence (P40261 whole entry, looked up): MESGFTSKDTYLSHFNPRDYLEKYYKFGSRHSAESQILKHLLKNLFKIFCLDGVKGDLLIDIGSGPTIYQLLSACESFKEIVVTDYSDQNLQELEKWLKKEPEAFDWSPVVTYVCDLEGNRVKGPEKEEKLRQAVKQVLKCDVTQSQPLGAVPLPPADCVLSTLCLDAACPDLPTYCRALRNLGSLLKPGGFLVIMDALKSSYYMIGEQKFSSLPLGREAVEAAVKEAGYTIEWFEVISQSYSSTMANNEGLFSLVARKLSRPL

[4] = biological target: Phenylethanolamine N-methyltransferase (Homo sapiens) (UniProt P11086); test: as above; conditions: MTase-Glo luminescence, SAH detection, recombinant enzyme; measured here: PNMT max response; stronger effect = lower value
Phenylethanolamine N-methyltransferase (Homo sapiens), sequence (P11086 whole entry, looked up): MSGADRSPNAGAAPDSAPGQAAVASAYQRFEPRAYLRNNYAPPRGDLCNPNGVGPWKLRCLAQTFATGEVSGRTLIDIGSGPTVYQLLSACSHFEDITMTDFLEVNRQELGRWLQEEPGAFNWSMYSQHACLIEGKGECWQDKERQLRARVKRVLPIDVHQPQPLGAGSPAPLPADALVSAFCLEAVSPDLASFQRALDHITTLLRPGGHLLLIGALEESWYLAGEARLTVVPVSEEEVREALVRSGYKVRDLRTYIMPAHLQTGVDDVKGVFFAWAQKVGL

CAOV3 = test: Primary qHTS to identify gynecologic anti-cancer compounds using libraries of approved drugs and bioactive compounds (AID 1345084); conditions: Gynecologic cancer cell panel viability, ATPlite luminescence, 48 h; series mostly up to 57.5 µM; note: % is set by controls: 0 for no effect and ±100 for the full control effect; nearly all actives have a fitted effect of over 55% in size
How it was run: (§1)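 Cells, 1,000 per well, plated 16 h, then exposed 48 h at 37 C to compounds. Viability by ATPlite luminescence after 15 min at room temperature.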

SKOV3 = test: as above; conditions: Gynecologic cancer cell panel viability, ATPlite luminescence, 48 h; series mostly up to 57.5 µM
How it was run: as §1

[5] = Primary fluorescence-based thiol-reactive (MSTI) qHTS assay for identification of artifact compounds. (AID 1845221);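 note: thiol-reactive compounds lower the probe fluorescence signal; nearly all actives have a fitted effect of over 65% in size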
How it was run: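 MSTI probe at 4 uM final in 2% DMSO/PBS pH 7.4; compounds, 1 h at room temperature in dark. Fluorescence Ex/Em 525/598 nm, normalised to Acetyl-MSTI and MSTI, fitted to 4-parameter Hill.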

PA-1 = test: Primary qHTS to identify gynecologic anti-cancer compounds using libraries of approved drugs and bioactive compounds (AID 1345084); conditions: Gynecologic cancer cell panel viability, ATPlite luminescence, 48 h; series mostly up to 57.5 µM; note: % is set by controls: 0 for no effect and ±100 for the full control effect; nearly all actives have a fitted effect of over 55% in size
How it was run: as §1

[6] = P-glycoprotein substrates identified in KB-3-1 adenocarcinoma cell line, qHTS therapeutic library screen (AID 1346986); note: nearly all actives have a fitted effect of over 60% in size;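 note: potency is the fitted concentration of half-maximal effect; potency is for cytotoxicity meaning loss of cell viability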; for activity change, negative = cytotoxicity: % is set by controls: 0 for no effect and ±100 for the full control effect
How it was run: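 KB-3-1 parental cells and P-gp-overexpressing KB-8-5-11 (colchicine omitted during assay) plated at 500 cells/well, dosed in dose-response, incubated 72 h at 37 degree C. CellTiter-Glo luminescence read; KB-8-5-11 also tested with tariquidar.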

[7] = system: Zika virus NS2B-NS3 protease; test: Primary screen GU AMC qHTS for Zika virus inhibitors (AID 1347154);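 note: 0% = no-inhibitor control and -100% = no-enzyme control; nearly all actives have a fitted effect of over 70% in size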
How it was run: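 Unlinked Zika NS2B hydrophilic domain/NS3 protease domain noncovalent complex (25 nM final) in 10 mM Tris-HCl pH 8.0, 0.01% Tween 20, with AMC peptide substrate. Fluorescence (ex 340, em 450 nm) change over 15 min, room temperature; percent inhibition fitted to 4-parameter Hill equation.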

[8] = Primary qHTS for small molecule stabilizers of the endoplasmic reticulum resident proteome: Secreted ER Calcium Modulated Protein (SERCaMP) assay (AID 1508630); note: % is set by controls: 0 for no effect and ±100 for the full control effect
How it was run: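 GLuc-SERCaMP-expressing SH-SY5Y cells, pretreated 16 h with compound, are challenged with thapsigargin to empty ER calcium stores; after 4 h, coelenterazine is added directly to the medium and luminescence is imaged.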

[9] = qHTS Assay for Identifying Gametocytocidal Compounds (AID 743244); note: potency is the fitted concentration of half-maximal effect;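 for max response: % is set by controls: 0 for no effect and ±100 for the full control effect; actives lower the fluorescent signal which means gametocytes are killed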; conditions: P. falciparum 3D7 stage III-V gametocytes, alamarBlue, 72 h; max response: stronger effect = lower value
How it was run: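 Stage III-V P. falciparum 3D7 gametocytes, 20,000 per well, were exposed to compounds for 72 h at 37C, 5% CO2. AlamarBlue was then added for 24 h and viability was read as fluorescence at Ex 525/Em 598 nm.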

[10] = Drug repurposing screens with cells derived from glioblastoma tumor samples (AID 1345199); conditions: GBM patient neurospheres viability, ATP luminescence, 48 h; note: nearly all actives have a fitted effect of over 40% in size; note: potency is the fitted concentration of half-maximal effect; for activity, negative = cell killing: % is set by controls: 0 for no effect and ±100 for the full control effect
How it was run: (§2)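 Four patient lines of CD133+ GBM neurospheres were screened at several concentrations; hits were retested in those lines plus three slower-growing GBM lines, using 48-hour treatment and ATP-based viability.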

[11] = biological target: Luciferin 4-monooxygenase (Photinus pyralis) (UniProt P08659); test: Biochemical firefly luciferase enzyme assay for NPC (AID 624030);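 note: purified P. pyralis luciferase at 10 nM with luciferin and ATP substrate; 0% = DMSO and -100% = full luciferase inhibition by PTC124 control; nearly all actives have a fitted effect of over 70% in size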
Luciferin 4-monooxygenase (Photinus pyralis), sequence (P08659 whole entry, looked up): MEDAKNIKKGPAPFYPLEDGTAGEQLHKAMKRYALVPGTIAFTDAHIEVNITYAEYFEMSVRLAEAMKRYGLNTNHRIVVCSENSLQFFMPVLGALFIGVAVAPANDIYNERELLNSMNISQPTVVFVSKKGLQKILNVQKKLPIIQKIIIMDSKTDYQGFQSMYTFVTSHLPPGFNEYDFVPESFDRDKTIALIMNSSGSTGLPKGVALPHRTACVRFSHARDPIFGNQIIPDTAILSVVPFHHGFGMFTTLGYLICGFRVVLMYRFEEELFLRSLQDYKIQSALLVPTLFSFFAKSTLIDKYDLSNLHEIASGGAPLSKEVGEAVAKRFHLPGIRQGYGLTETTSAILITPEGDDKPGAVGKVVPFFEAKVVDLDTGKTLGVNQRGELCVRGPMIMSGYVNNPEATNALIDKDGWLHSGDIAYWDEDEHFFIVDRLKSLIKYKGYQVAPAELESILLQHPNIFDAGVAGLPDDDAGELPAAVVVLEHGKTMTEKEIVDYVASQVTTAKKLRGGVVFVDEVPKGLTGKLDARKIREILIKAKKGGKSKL
How it was run: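 Counter-screen for direct inhibition of the luciferase enzyme by approved-drug library compounds, run at 10 nM enzyme in 50 mM Tris acetate (final). Luminescence was read within 5 min of enzyme-buffer addition and normalized to PTC124 versus DMSO (0%).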

astro = test: Drug repurposing screens with cells derived from glioblastoma tumor samples (AID 1345199); conditions: viability, ATP luminescence, 48 h; series mostly up to 45.9 µM; note: nearly all actives have a fitted effect of over 40% in size; note: potency is the fitted concentration of half-maximal effect
How it was run: as §2

[12] = qHTS to identify inhibitors of the type 1 interferon - major histocompatibility complex class I in skeletal muscle: primary screen against the NCATS Mechanism Interrogation Plate v5.0 (MIPE) Libary (AID 1347411); note: nearly all actives have a fitted effect of over 65% in size; note: potency is the fitted concentration of half-maximal effect;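 for activity change, negative = inhibition: plate controls were vehicle for no effect and reference inhibitor for full effect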
How it was run: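 Immortalized human C25cl48 myoblasts with HiBit knocked into endogenous HLA-B*08:01 were stimulated with 4.0 ng/ml IFN-beta and exposed to compounds (11-point 1:3 titration, top 46 uM final) for 24 hrs at 37 C; HiBiT lytic luminescence measured.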

[13] = at 45.9 µM (top of the series), tumour line B
[14] = at 45.9 µM (top of the series), tumour line D
[15] = at 46.1 µM (top of the series), tumour line C

## CN(C)CCCCCCNC(=O)c1cccc(-c2cc(O)c3ncccc3c2)c1
[1]
  activity: -95.5%
[2]
  activity change, negative = inhibition: 6.43%
[3]
  activity: -1.3%
[4]
  activity: 4.93%
CAOV3
  Potency: inactive
SKOV3
  Potency: inactive

## Fc1ccc(C2CCNC[C@H]2COc2ccc3c(c2)OCO3)cc1 (some centres undefined)
[5]
  Potency: inactive
PA-1
  Potency: inactive

## CC[C@@H](C)[C@H]1C(=O)O[C@H](C(C)C)C(=O)N(C)[C@@H](C(C)C)C(=O)O[C@H](C(C)C)C(=O)N(C)[C@@H](C(C)C)C(=O)O[C@H](CC(C)C)C(=O)N1C
[5]
  Potency: inactive

## Cc1nc2c(O)cccc2c(=O)[nH]1
[6]
  Potency: inactive
[7]
  Potency: inactive
[8]
  Potency: inactive

## COc1cc([C@@H]2c3cc4c(cc3C(O[C@@H]3O[C@@H]5CO[C@@H](C)O[C@H]5[C@H](O)[C@H]3O)C3COC(=O)[C@@H]32)OCO4)cc(OC)c1OP(=O)(O)O (some centres undefined)
[9]
  max response: 4.76% (inactive) and -12.7% (inactive)
[10]; [13]
  activity, negative = cell killing: -18.7% (inactive)
[10]; [14]
  activity, negative = cell killing: -17% (inactive)
[10]; [15]
  activity, negative = cell killing: -13.7% (inactive)
[10]; tumour line A
  Potency: 15.8 µM (active)

## CN1CCN(CCC=C2c3ccccc3Sc3ccc(S(=O)(=O)N(C)C)cc32)CC1
[11]
  Potency: inactive
[10]; [15]
  activity, negative = cell killing: 4.82% (inactive)
[10]; tumour line A
  Potency: 7.08 µM (active)
[10]; tumour line B
  Potency: 35.5 µM (active)
astro
  Potency: 31.6 µM (active)

## C/C1=C2N=C(/C=C3N=C(/C(C)=C4\[N-]C(C(CC(N)=O)C4(C)CCC(=O)NCC(C)OP(=O)([O-])OC4C(CO)OC(n5cnc6cc(C)c(C)cc65)C4O)C4(C)N=C1C(CCC(N)=O)C4(C)CC(N)=O)C(CCC(N)=O)C\3(C)C)C(CCC(N)=O)C/2(C)CC(N)=O.[CH3-].[Co+3] (centres undefined)
[9]
  Potency: 22.4 µM (active)
[10]; [14]
  activity, negative = cell killing: -36.9% (inactive)

## CCN(CC)C(=O)c1cc(S(=O)(=O)Cc2ccccc2)c(N2CCC(c3ccccc3)CC2)cc1N(CC)CCN(C)C
astro
  Potency: 12.6 µM (active)

## CS(=O)(=O)CCNCc1nc(-c2ccc3ncnc(Nc4ccc(OCc5cccc(F)c5)c(Cl)c4)c3c2)cs1
[6]
  activity change, negative = cytotoxicity: 4.91% [at 9.29 µM] (inactive)
[7]
  Potency: inactive

## CCOC(=O)CCC(=O)O[C@H]1[C@H](O[C@@H]2[C@@H](C)[C@H](O[C@H]3C[C@@](C)(OC)[C@@H](O)[C@H](C)O3)[C@@H](C)C(=O)O[C@H](CC)[C@@](C)(O)[C@H](O)[C@@H](C)C(=O)[C@H](C)C[C@@]2(C)O)O[C@H](C)C[C@@H]1N(C)C
[9]
  max response: -6.05% (inactive)
[10]; [13]
  activity, negative = cell killing: -6.36% (inactive)
[10]; [14]
  activity, negative = cell killing: -16.9% (inactive)
[10]; [15]
  activity, negative = cell killing: 1.07% (inactive)
[10]; tumour line A
  Potency: 35.5 µM (active)
astro
  Potency: inactive

## COc1cc(/C=C(\C#N)C(N)=O)cc(CSc2nc3ccccc3s2)c1O
[6]
  Potency: inactive
[7]
  Potency: inactive
[8]
  Potency: inactive

## O=C(O)c1ccc2c3c1cccc3c(=O)n1c3ccccc3nc21
[6]
  Potency: inactive
[7]
  Potency: inactive

## CN(CC(=O)N1CCOCC1)Cc1c(Cl)cccc1NC(=O)c1ccccc1
[11]
  Potency: inactive
[9]
  max response: -0.892% (inactive)
[10]; [13]
  activity, negative = cell killing: -3.67% (inactive)
[10]; [14]
  activity, negative = cell killing: -22.4% (inactive)
[10]; [15]
  activity, negative = cell killing: -9.11% (inactive)
[10]; tumour line A
  Potency: 35.5 µM (active)
astro
  Potency: inactive

## COc1c(Nc2ncc(Cl)c(N[C@H]3[C@H](C(N)=O)[C@@H]4C=C[C@@H]3C4)n2)ccc2c1CCC(N1CCOCC1)CC2 (some centres undefined)
[6]
  Potency: 6.51 µM (active)
[12]
  Potency: inactive

## O=C(Nc1cc(Oc2cc(F)c(NC(=O)C3(C(=O)Nc4ccc(F)cc4)CC3)cc2F)ccn1)C1CC1
[6]
  Potency: 5.17 µM (active)
[12]
  Potency: 18.6 µM (active)
